Whole data set: some 140,000 sequences, median “enrichment ratio after two sorts for PhoP signalling” near 0, cut for the highest 2% near 11. Many of the other results were omitted from the sample, so the highest values are more common in it than they were.

To fix the notation:
B1: PhoQ; a variant is named by its letters at X, in order, P23837 (parent)
chain: MKKLLRLFFPLSLRVRFLLATAAVVLVLSLAYGMVALIGYSVSFDKTTFRLLRGESNLFYTLAKWENNKLHVELPENIDKQSPTMTLIYDENGQLLWAQRDVPWLMKMIQPDWLKSNGFHEIEADVNDTSLLLSGDHSIQQQLQEVREDDDDAEMTHSVAVNVYPATSRMPKLTIVVVDTIPVELKSSYMVWSWFIYVLSANLLLVIPLLWVAAWWSLRPIEALAKEVRELEEHNRELLNPATTRELTSLVRNLNRLLKSERERYDKYRTTLTDLTHSLKTPLXXLQXXLRSLRSEKMSVSDAEPVMLEQISRISQQIGYYLHRASMRGGTLLSRELHPVAPLLDNLTSALNKVYQRKGVNISLDISPEISFVGEQNDFVEVMGNVLDNACKYCLEFVEISARQTDEHLYIVVEDDGPGIPLSKREVIFDRGQRVDTLRPGQGVGLAVAREITEQYEGKIVAGESMLGGARMEVIFGRQHSAPKDE

In the test the parent is B1. Briefly: enrichment ratio after two sorts for PhoP signalling (ratio (wild type AVST 3.29)); higher = more functional. Conditions: with PhoP (E. coli).
With FWLQ, the enrichment ratio was ≤ 0.25.
In the case of ISFK, the enrichment ratio is ≤ 0.25.
The value for HFQN was ≤ 0.25; that for SRTQ was ≤ 0.25; that for KKLM was ≤ 0.25.
Turning to FDLM, the enrichment ratio was ≤ 0.25.
As to VHLM, the enrichment ratio was ≤ 0.25.
Consider THLM, for which the enrichment ratio amounted to 12.3.
Consider TKLM, for which the enrichment ratio stood at 21.3.
On to AQLM, for which the enrichment ratio was 19.4.
The value for IQLM was 3.4; that for HKLM was ≤ 0.25; that for ADLM was 12.7.
Consider NHLM, for which the enrichment ratio is ≤ 0.25.
The value for APLM was ≤ 0.25.
Take FHFT: the enrichment ratio is ≤ 0.25.
With HCCR the figure was ≤ 0.25.
For PGAV, the enrichment ratio was ≤ 0.25.
With DVEF, the enrichment ratio was ≤ 0.25.
The value for FMQW was ≤ 0.25; that for QFLI was ≤ 0.25.
As for NSRM, the enrichment ratio is ≤ 0.25.
On to RLVV, for which the enrichment ratio was ≤ 0.25.
The value for TTNN was 17.8; that for TWNN was 0.76; that for SPNN was ≤ 0.25.
TVNN: the enrichment ratio came out at 12.7.
Regarding YTNN, the enrichment ratio is ≤ 0.25.
For TNNN, the enrichment ratio is 14.7.
As for TNQN, the enrichment ratio came out at 16.8.
With TNMN the figure was ≤ 0.25; with TNEN, ≤ 0.25.
For KCNN, the enrichment ratio was ≤ 0.25.
On to ITNN, for which the enrichment ratio was ≤ 0.25.
As for PVNN, the enrichment ratio is ≤ 0.25.
In the case of MDAD, the enrichment ratio was ≤ 0.25.
The value for QRKY was ≤ 0.25; that for NDMN was ≤ 0.25.
For EKIL, the enrichment ratio is ≤ 0.25.
The value for PHCG was ≤ 0.25; that for SNES was ≤ 0.25; that for IPVP was ≤ 0.25.
On to TDNN, for which the enrichment ratio came out at 33.6.
LTNN: the enrichment ratio was ≤ 0.25.
With FDNN the figure was ≤ 0.25.
Take TNKH: the enrichment ratio is ≤ 0.25.
Turning to MNQH, the enrichment ratio is ≤ 0.25.
Consider TNQH, for which the enrichment ratio amounted to 15.
Consider ISMG, for which the enrichment ratio was determined as 1.17.
In the case of WDMF, the enrichment ratio is ≤ 0.25.
Regarding KSIQ, the enrichment ratio was ≤ 0.25.
The value for WNCS was ≤ 0.25; that for TCTK was 5.27; that for TCTC was 11.4.
Turning to TCTA, the enrichment ratio came out at 11.4.
In the case of TCDW, the enrichment ratio is ≤ 0.25.
The value for TCIC was ≤ 0.25.
In the case of TCTS, the enrichment ratio was determined as 17.5.
As to TCTI, the enrichment ratio was 17.1.
In the case of TCTH, the enrichment ratio was 3.96.
TCTE: the enrichment ratio is ≤ 0.25.
In the case of KCTI, the enrichment ratio is ≤ 0.25.
KCTA: the enrichment ratio was ≤ 0.25.
On to TCNK, for which the enrichment ratio is ≤ 0.25.
Take WMFM: the enrichment ratio was ≤ 0.25.
HQPT: the enrichment ratio was ≤ 0.25.
As to PYKQ, the enrichment ratio is ≤ 0.25.
With WRPH the figure was ≤ 0.25.
Take LLYS: the enrichment ratio was ≤ 0.25.
As for VMRN, the enrichment ratio is ≤ 0.25.
For AANR, the enrichment ratio is ≤ 0.25.
With IGAM, the enrichment ratio was ≤ 0.25.
SVEG: the enrichment ratio is ≤ 0.25.
Turning to NHNM, the enrichment ratio is ≤ 0.25.
As to VWYA, the enrichment ratio is ≤ 0.25.
On to SFCD, for which the enrichment ratio is ≤ 0.25.
SSCI: the enrichment ratio came to 24.5.
On to SSCE, for which the enrichment ratio stood at 3.26.
On to SSQP, for which the enrichment ratio was ≤ 0.25.
For FSCQ, the enrichment ratio was 7.11.
With SSCQ the figure was 13.4; with KSCG, 1.82; with SPCV, ≤ 0.25.
On to TSCG, for which the enrichment ratio is 7.32.
For SSCS, the enrichment ratio was found to be 9.51.
In the case of SSCG, the enrichment ratio was found to be 12.6.
On to SSCV, for which the enrichment ratio was determined as 18.4.
With SLCV, the enrichment ratio was 7.13.
AHKE: the enrichment ratio was ≤ 0.25.
With PMIW the figure was ≤ 0.25.
On to RAKS, for which the enrichment ratio is ≤ 0.25.
On to VANQ, for which the enrichment ratio is ≤ 0.25.
For IINC, the enrichment ratio is ≤ 0.25.
The value for VHNE was ≤ 0.25.
Take SDFS: the enrichment ratio was ≤ 0.25.
PMPC: the enrichment ratio is ≤ 0.25.
With KFDS, the enrichment ratio is ≤ 0.25.
On to YAQF, for which the enrichment ratio was ≤ 0.25.
Regarding EIRD, the enrichment ratio was ≤ 0.25.
Consider SSWL, for which the enrichment ratio was determined as 10.6.
With SSNL the figure was 3.91; with SSCL, 18.7.
Take WSRR: the enrichment ratio was ≤ 0.25.
Regarding ELIY, the enrichment ratio was ≤ 0.25.
Consider KGHE, for which the enrichment ratio is ≤ 0.25.
With VIMF the figure was ≤ 0.25; with CTTS, 16.8; with TTTC, 5.52.
The value for YTTS was ≤ 0.25; that for KCHH was ≤ 0.25.
Consider TTHH, for which the enrichment ratio turned out to be 11.8.
On to FCHH, for which the enrichment ratio is ≤ 0.25.
As for YTHH, the enrichment ratio was ≤ 0.25.
On to TTTS, for which the enrichment ratio came to 14.1.
Take CSTS: the enrichment ratio was ≤ 0.25.
For KSHH, the enrichment ratio is ≤ 0.25.
Turning to LTTS, the enrichment ratio was ≤ 0.25.
As to TCHH, the enrichment ratio worked out at 26.2.
SRLA: the enrichment ratio was ≤ 0.25.
With NNFT, the enrichment ratio was ≤ 0.25.
The value for PAYF was ≤ 0.25.
With PHQG, the enrichment ratio is ≤ 0.25.
For the variant LARQ, the enrichment ratio was ≤ 0.25.
Take VYWL: the enrichment ratio is ≤ 0.25.
Regarding HTSP, the enrichment ratio is ≤ 0.25.
The value for QDNG was ≤ 0.25; that for PCTP was ≤ 0.25; that for KNRD was ≤ 0.25.
For PYIP, the enrichment ratio is ≤ 0.25.
With SDAL, the enrichment ratio was ≤ 0.25.
Regarding TCES, the enrichment ratio was ≤ 0.25.
For the variant VDIK, the enrichment ratio is ≤ 0.25.
With KVYK the figure was ≤ 0.25; with HCSM, ≤ 0.25.
On to CLFG, for which the enrichment ratio was ≤ 0.25.
For the variant NIPT, the enrichment ratio was ≤ 0.25.
Take YTTH: the enrichment ratio is ≤ 0.25.
The value for TTNH was 12.2.
As to TTTK, the enrichment ratio turned out to be 16.7.
As for LTNH, the enrichment ratio is ≤ 0.25.
Turning to TTTH, the enrichment ratio worked out at 20.3.
With KSTK, the enrichment ratio was ≤ 0.25.
Turning to YTNH, the enrichment ratio is ≤ 0.25.
With TTKH the figure was ≤ 0.25.
YTTK: the enrichment ratio was ≤ 0.25.
With ENFF the figure was ≤ 0.25; with VSFD, 0.544.
As to LAEF, the enrichment ratio was ≤ 0.25.
Consider YEFI, for which the enrichment ratio is ≤ 0.25.
For TRCW, the enrichment ratio was ≤ 0.25.
On to YFRG, for which the enrichment ratio is ≤ 0.25.
Consider GFVM, for which the enrichment ratio is ≤ 0.25.
As for RLME, the enrichment ratio is ≤ 0.25.
With QHMY, the enrichment ratio was ≤ 0.25.
As to LECK, the enrichment ratio came to 1.26.
Take DMCM: the enrichment ratio was ≤ 0.25.
The value for NECM was 28.2; that for FNCM was 5.18.
Turning to FECM, the enrichment ratio stood at 5.
With YWCM, the enrichment ratio was ≤ 0.25.
For MACM, the enrichment ratio was ≤ 0.25.
With MECM the figure was 36.6.
The value for LECM was 17.2.
With LNCM, the enrichment ratio is ≤ 0.25.
For TECK, the enrichment ratio turned out to be 4.11.
Consider TECM, for which the enrichment ratio was 31.3.
With QCSI, the enrichment ratio was ≤ 0.25.
Regarding QACK, the enrichment ratio is ≤ 0.25.
GTRW: the enrichment ratio is ≤ 0.25.
For TLVA, the enrichment ratio was ≤ 0.25.
With TYNL the figure was 3.68.
For RPMT, the enrichment ratio is ≤ 0.25.
For the variant HVPY, the enrichment ratio was ≤ 0.25.
WMTR: the enrichment ratio is ≤ 0.25.
With WIHI the figure was ≤ 0.25.
For WFNQ, the enrichment ratio is ≤ 0.25.
Consider HCCF, for which the enrichment ratio was ≤ 0.25.
With NQVC, the enrichment ratio was ≤ 0.25.
Consider TQVA, for which the enrichment ratio is 3.07.
In the case of TQED, the enrichment ratio is ≤ 0.25.
As to TQVC, the enrichment ratio was found to be 14.3.
Turning to TQWG, the enrichment ratio was 18.3.
With TQMD, the enrichment ratio was 63.
With TQGD the figure was 2.92; with TQEG, ≤ 0.25.
For KSWG, the enrichment ratio was ≤ 0.25.
For the variant WQVC, the enrichment ratio is ≤ 0.25.
TGWG: the enrichment ratio is 5.4.
Consider TQVG, for which the enrichment ratio amounted to 12.2.
As for IQCQ, the enrichment ratio was ≤ 0.25.
As to ACAH, the enrichment ratio was 4.6.
Turning to GLLF, the enrichment ratio came out at 4.76.
The value for NFMP was ≤ 0.25.
In the case of LLRY, the enrichment ratio was ≤ 0.25.
With VNTC, the enrichment ratio was ≤ 0.25.
